Screens deposited in PubChem BioAssay by National Center for Advancing Translational Sciences (NCATS).
In the library only some 6.2% were active in any assay of this set; here they are far more common.
KB-3-1 tox: kills parental KB-3-1 adenocarcinoma cells; KB-3-1 viability, CellTiter-Glo ATP luminescence, 72 h; Potency, µM (doses to about 46.1 µM), usual class: cytotoxic; actives 1.4% (n = 400,000); note: nearly all actives have a fitted effect of over 60% in size
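Cytotoxicity in the drug-sensitive parental line KB-3-1 was scored as loss of CellTiter-Glo luminescence following 72 h incubation with compound. Values come from curve fitting of normalized concentration-response data.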
HT1080-NT tox: kills 2HG-producing HT-1080-NT fibrosarcoma cells; HT-1080-NT fibrosarcoma viability, CellTiter-Glo ATP luminescence, 48 h; Potency, µM (doses to about 46.1 µM), actives largely listed as cytotoxic; actives 1.6% (n = 360,000); AID 686970;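 note: NT is the 2HG producing partner of a matched IDH1 knockdown line; nearly all actives have a fitted effect of over 55% in size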
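Read-out is CellTiter-Glo luminescence after 10 minutes at room temperature, following 48 hours' compound treatment of HT-1080-NT cells (750 cells/well, RPMI, 5% FBS, 37 degrees C).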
S2 tox: viability counter-screen for ATXN expression inhibitors. actives 0.49% (n = 400,000). S2 cells (HEK-293 line with an ATXN2-luciferase reporter) viability, CellTiter-Fluor protease fluorescence, 24 h. Potency, µM (doses to about 56.7 µM), hits mostly cytotoxic; note: nearly all actives have a fitted effect of over 40% in size
KB-V1 cytotox: kills drug-selected multidrug resistant KB-V1 cells. KB-V1 MDR cells viability, CellTiter-Glo, 72 h. Potency, µM (top dose mostly 46.1 µM), most hits filed as cytotoxic. actives 3.4% (n = 400,000). AID 1347076; note: nearly all actives have a fitted effect of over 60% in size
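KB-V1 cells (P-gp-expressing MDR subline of KB-3-1) in phenol-red-free DMEM with 10% FBS were exposed to library compounds over a concentration series for 72 h at 37 degrees C. Viability read by CellTiter-Glo luminescence; concentration-effect curves fitted after normalization.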
HT1080 IDH1KD tx: HT-1080 IDH1 knockdown cell toxicity (counter line). actives 2% (n = 360,000). Potency, µM (doses to about 46.1 µM), hits mostly cytotoxic. HT-1080 IDH1 knockdown viability, ATP luminescence, 48 h
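In this qHTS, HT-1080 cells depleted of IDH1 are exposed for 48 h at 37 °C to compound titrations. Toxicity is scored from CellTiter-Glo luminescence, with DMSO as full viability and medium alone as none.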
ATXN2 expr inh: ATXN2 expression inhibition | HEK-293 ATXN2-luciferase reporter, luminescence, 24 h | Potency, µM (highest dose often 57 µM), actives largely listed as inhibitors | actives 0.72% (n = 360,000) | AID 1745845; note: nearly all actives have a fitted effect of over 55% in size
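qHTS (up to 57 uM final) was run with 24 h compound exposure of reporter cells at 37 °C. Each well was multiplexed: SteadyGlo luminescence measured ATXN2-luciferase expression after a fluorogenic Gly-Phe-AFC viability readout (25 uM final).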
Numbers stand for hits; n = inactive; u = inconclusive; x = no result shown; ! = not active in a repeat. Calls come from the whole dose curve; as a rule, active = well fitted curve in the direction sought with a large enough effect; inconclusive = small, poorly fitted or top-dose-only effect, or another doubt; inactive = no such curve, though single readings can be large; an effect the other way counts as inactive or inconclusive.

SMILES	KB-3-1 tox	HT1080-NT tox	S2 tox	KB-V1 cytotox	HT1080 IDH1KD tx	ATXN2 expr inh
Cc1ccc2nc(SCC(=O)Nc3cccc(F)c3)nc(=O)n2c1	u	n	u	9.2µM	n	n
CN(C)c1ccc(N=Nc2ccccc2C(=O)OCC(=O)N2CCCCCC2)cc1	u	n	u	3.3µM	n	n
Cc1cc(NC(=O)c2coc(=O)c(Br)c2)ccc1C(C)C	n	u	u	n	21µM	u
Cc1cc(C)nc(Nc2nc(C(N)Cc3ccc(C(F)(F)F)cc3)cs2)n1 (centres undefined)	u	u	u	u	u	n
COc1ccc(-n2c(C)c3c(OC)cccc(=O)c3c2C)cc1	n	n	n	18µM	n	n
COc1ccc(-c2cn3nc(N4CCCC(C(=O)Nc5cccc(OC)c5)C4)sc3n2)cc1 (centres undefined)	n	x	n	n	x	n
COc1ccc(C(=O)Nc2cccc(-c3nc4cccnc4s3)c2C)c(OC)c1	n	x	n	n	x	n
Cc1c2cnn(CC(=O)N3CCCCC3)c(=O)c2c(C)n1Cc1ccc(Cl)cc1	u	x	x	n	x	x
Cc1nc(-c2ccc([N+](=O)[O-])cc2)nc2[nH]ccc(=O)c12	n	u	n	n	n	n
Cc1ccc(CN2c3ccccc3-c3nc(SCC(=O)NCCc4ccccc4)ncc3S2(=O)=O)cc1	n	x	n	n	x	n
Cc1cc(C)n2c(Br)c(CSc3nc4ccccc4o3)nc2n1	n	n	n	21µM	n	n
C=CCn1c(SCc2nc3cc(C(=O)OC)ccc3c(=O)[nH]2)nc2sc(CC)cc2c1=O	n	n	u	5.17µM	n	n
COc1ccc(-c2oc3ccc(N4CCOCC4)cc3c2C#CC2(O)CCCCC2)cc1	20.6µM	u	u	n	20.6µM	n
COc1ccc(-c2nnc(N3CCCCC3)c3ccccc23)cc1	u	n	n	11.6µM	n	u
COc1cc(C2=NOC(C(=O)NCc3ccccn3)C2)cc(OC)c1OC (centres undefined)	n	n	n	n	n	n
Cc1nc(-c2ccccc2)nc2[nH]ccc(=O)c12	u	n	n	9.2µM	n	n
Cc1cc([N+](=O)[O-])nn1CCCC(=O)N1CCN(c2ccc(F)cc2)CC1	n	n	n	18µM	n	n
COc1cc2c(cc1OC)C(COc1ccc3c(C)cc(=O)oc3c1)N(C(=O)c1ccc(C)c(C)c1)CC2 (centres undefined)	n	x	n	u	x	n
N#C/C(=C(/O)c1ccco1)c1nc2ccccc2s1	u	u	u	u	u	n
CCOC(=O)c1c(C)[nH]c(C)c1S(=O)(=O)N1CCN(c2ccc(Cl)cc2)CC1	n	x	u	n	x	n
COc1ccc(NC(=O)c2noc(C(C)C)c2[N+](=O)[O-])cc1	n	23µM	n	n	u	n
CCCn1c(SCc2nc(-c3ccc(OC)cc3OC)no2)nnc1-c1ccc(Cl)cc1	n	x	u	n	x	u
c1ccc(-c2noc(-c3ccc4ccccc4c3)n2)nc1	u	n	n	5.8µM	n	2.24µM
CCSc1ncc(Cl)c(C(=O)Nc2ccccc2)n1	n	n	n	u	n	n
CNc1sc(C(=O)c2cccs2)c(N)c1-c1nc2ccccc2s1	n	n	u	n	u	n
SMILES	KB-3-1 tox	HT1080-NT tox	S2 tox	KB-V1 cytotox	HT1080 IDH1KD tx	ATXN2 expr inh
COC(=O)c1ccc(COc2ccccc2/C=N/NS(=O)(=O)c2ccc(C)cc2)cc1	n	n	n	18µM	u	n
C#CCOCCOCCOCCNc1nc(N2CCN(C(=O)CCCCCCCCCCNC(=O)Cn3cc(CCCCCN)nn3)CC2)nc(N2CCN(C(=O)CCCCCCCCCCNC(=O)Cn3cc(C[C@@H](C)O)nn3)CC2)n1	n	u	n	n	u	n
CCC(C)NCC(=O)Nc1cc(S(=O)(=O)N(CC)c2ccccc2)ccc1Cl (centres undefined)	u	n	u	n	n	n
COc1cccc(N2C(=O)C(CC(=O)Nc3ccccc3)N(CCc3sccc3C)C2=O)c1 (centres undefined)	n	x	u	n	x	n
CCCCSc1nc(CCC)cc(=O)[nH]1	n	n	n	n	n	n
O=C(C1CCCCC1)N1CCC(c2nc3c(nnn3Cc3ccccc3Cl)c(=O)[nH]2)CC1	n	n	n	n	n	n
Cc1ccc(NC(=O)C2(C)CCN2C(=O)Cc2ccc(C(C)(C)C)cc2)cc1C (centres undefined)	n	18µM	u	n	u	n
CC(=NNC(=O)c1ccncc1)c1ccccc1O	u	u	n	n	u	u
O=C(c1ccco1)c1nnn(Cc2ccccc2)c1-c1ccccc1	n	n	n	23.1µM	u	n
O=C(COc1ccc(F)cc1)Nc1nc(-c2ccccn2)cs1	u	n	u	5.8µM	u	u
OCC[n+]1ccc(/C=C/c2c[nH]c3ccccc23)cc1	u	n	n	n	n	n
Cc1ccc(C(=O)NC(=S)NCc2ccccc2)cc1Br	n	n	x	n	n	n
COc1cc(C2c3c(-c4c(C)cc(C)cc4O)n[nH]c3C(=O)N2CCCOC(C)C)cc(OC)c1OC (centres undefined)	n	x	n	n	x	n
O=C(O)c1ccc(N2C(=O)c3[nH]nc(-c4ccccc4)c3C2c2cccc(F)c2)cc1 (centres undefined)	n	x	n	n	x	n
O=C(O)[C@@H](c1ccc(OCc2ccc3ccccc3n2)cc1)C1CCCC1	x	x	x	x	x	n
COc1cccc(/C=N/NC(=O)c2cccc([N+](=O)[O-])c2)c1OS(=O)(=O)c1ccccc1	n	n	u	10.3µM	n	n
O=C(Nc1cccc(F)c1)c1ccc(Cn2cc([N+](=O)[O-])cn2)o1	n	n	n	13µM	n	n
CCc1cc(-c2n[nH]c(=S)n2Cc2ccccc2)cs1	n	n	u	21µM	n	n
O=C(NC1CC1)c1ccc(S(=O)(=O)NC2CCCCCC2)cc1	n	n	n	16µM	n	n
CCN1CCN(c2cc(C)c3cc(NC(=S)NCCCN4CCc5ccccc5C4)ccc3n2)CC1	n	21µM	x	n	21µM	u
O=C(C#Cc1ccccc1)c1ccco1	u	11.6µM	u	n	6.51µM	u
CC(C)(C)OC(=O)N/N=C/c1cc(N=Nc2ccccc2)ccc1O	u	n	u	n	u	n
Cc1ccc(CNC(=O)CN2NS(=O)(=O)c3ccccc3C2=O)cc1	n	n	n	n	n	x
Cc1cccc(-n2cc(-c3ccccc3)c3c(N4CCOCC4)ncnc32)c1	n	21µM	n	u	13µM	x
